Assay results: PubChem BioAssay (NCI)
The panel holds about 83,000 compounds, 20% with a hit somewhere; the sample as a whole holds those more often.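 Treatment: one concentration, 48 hours, 96-well format. Scoring: percent growth, with anything below 10 considered active.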 Values without a mark were called inactive. Activity calls are given as the source filed them.

system: PC-3 prostate; assay: NCI-60 one-dose screen, 48 h (100 = growth as untreated, 0 = no growth, -100 = all killed); details: 10 µM unless noted

Q: Which growth does the source give for `Fc1ccc(Nc2nc3nonc3nc2Nc2ccc(F)cc2)cc1` here?
A: 1.43% (active)

Q: Which growth does the source give for `COc1cc(C2CC(c3ccc(Nc4nc(Nc5ccc(F)cc5)nc(Nc5ccc(Cl)cc5)n4)cc3)=NN2C(C)=O)cc(OC)c1OC` (stereo unspecified) here?
A: 32.6%

Q: How did the growth turn out when `c1ccc2[nH]c(SSc3nc4ncncc4[nH]3)nc2c1` was run?
A: 42.9%

Q: How did the growth turn out when `COc1cccc(CCC2CCCN(c3cc(C)nc(N)n3)C2)c1` (stereo unspecified) was run?
A: 20.2%

Q: With `COc1cc(C2C=C(c3cccc(NC(C)=O)c3)Nc3ncnn32)cc(OC)c1OC` (stereo unspecified) as the molecule, how does the growth read?
A: 33.3%

Q: How did the growth turn out when `Cc1c(C(=O)O)nnn1-c1nccs1` was run?
A: 89.4%

Q: Which growth does the source give for `CC(C)c1ccc(C(=O)OC(=O)c2ccc(C(C)C)cc2)cc1` here?
A: 86.8%

Q: `c1ccc(-c2oc3ccccc3c2-c2ccccc2)cc1` was tested. Which growth did it give?
A: 90%

Q: Which growth does the source give for `C=CC(=O)Nc1cccc(C)c1Nc1cc(-c2cccnc2Cc2c(C)c(OC)cc(OC)c2C)ncn1` here?
A: 8.05% (active)

Q: With `Clc1ccc2[nH]c3c(NCCCN4CCOCC4)ncnc3c2c1` as the molecule, how does the growth read?
A: 75.6%

Q: With `CCCCCCCC/C=C\CCCCCCCC(=O)Oc1cccc2cccnc12` as the molecule, how does the growth read?
A: 114%

Q: With `CCN(CC)CCCNC(=O)c1ccc(N)cc1O` as the molecule, how does the growth read?
A: 94.2%

Q: Which growth does the source give for `CC(C)n1nc(C#Cc2cccc(O)c2)c2c(N)ncnc21` here?
A: -11.8% (active)

Q: `CSc1ccc(Cl)c(C(=O)Nc2sccc2C(N)=O)c1` was tested. Which growth did it give?
A: 83.8%

Q: Which growth does the source give for `COc1ccc(NC(=O)c2cccc(-c3cc(=O)c4c(O)c(OC)c(OC)cc4o3)c2)cc1` here?
A: 86.2%

Q: How did the growth turn out when `CC(C)OCCCNCC(=O)Nc1ccc(S(=O)(=O)c2ccc(NC(=O)CNCCCOC(C)C)cc2)cc1` was run?
A: 87%
